# Assays:
# Assay in all cases: DAPPL (digital affinity profiling via proximity ligation, sequencing); 10 mM Tris-HCl pH 7.5, 50 mM NaCl, 1 mM DTT, 4% glycerol, room temperature, 30 min; GST-TFs on glutathione beads, 16-mer random dsDNA library, 0.1% formaldehyde crosslink after washing; high values mean tight binding
# FEV = biological target: T1, FEV (Homo sapiens, UniProt Q99581 1-238); settings: protein: recombinant; tags: N-terminal GST; dsDNA, one strand shown
# T1 sequence: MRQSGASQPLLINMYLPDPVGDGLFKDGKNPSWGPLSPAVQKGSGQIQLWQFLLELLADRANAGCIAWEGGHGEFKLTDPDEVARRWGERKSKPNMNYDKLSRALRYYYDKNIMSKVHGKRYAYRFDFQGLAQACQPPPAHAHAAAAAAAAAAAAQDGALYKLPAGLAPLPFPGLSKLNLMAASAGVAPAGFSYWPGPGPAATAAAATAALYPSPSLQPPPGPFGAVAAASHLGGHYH
# In short: (§1)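 Each value of binding signal is a hexamer's read frequency for a factor divided by the same hexamer's frequency in the tag-only sample. Barcoded, bead-captured GST fusions of human transcription factors made in yeast were pooled with that sample and incubated with 200 nmole of a random double-stranded 16-mer DNA library in Tris/NaCl/DTT/glycerol buffer at room temperature for 30 min. Washing, 0.1% formaldehyde crosslinking, proximity ligation, PCR and Illumina NextSeq500 sequencing followed.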
# ETV5 = ETV5 (Homo sapiens, UniProt P41161 1-510); settings: protein: recombinant; tags: N-terminal GST; dsDNA, one strand shown
# In short: as §1
# HSF1 = HSF1 (Homo sapiens, UniProt Q00613 1-529); settings: protein: recombinant; tags: N-terminal GST; chain copies: 3; dsDNA, one strand shown
# In short: as §1
# SPIC = biological target: T2, SPIC (Homo sapiens, UniProt Q8N5J4 1-248); settings: protein: recombinant; tags: N-terminal GST; dsDNA, one strand shown
# T2 sequence: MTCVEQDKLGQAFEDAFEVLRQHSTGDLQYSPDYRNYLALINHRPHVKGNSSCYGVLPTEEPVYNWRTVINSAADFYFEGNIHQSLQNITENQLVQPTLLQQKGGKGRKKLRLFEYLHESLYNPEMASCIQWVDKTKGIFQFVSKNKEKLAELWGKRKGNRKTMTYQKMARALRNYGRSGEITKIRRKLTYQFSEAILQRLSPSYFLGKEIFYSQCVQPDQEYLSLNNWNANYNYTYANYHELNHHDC
# In short: as §1
# ELF4 = ELF4 (Homo sapiens, UniProt Q99607 1-663); settings: protein: recombinant; tags: N-terminal GST; dsDNA, one strand shown
# In short: as §1
# ELK4 = biological target: T3, ELK4 (Homo sapiens, UniProt P28324-2 1-405); settings: protein: recombinant; tags: N-terminal GST; dsDNA, one strand shown
# T3 sequence: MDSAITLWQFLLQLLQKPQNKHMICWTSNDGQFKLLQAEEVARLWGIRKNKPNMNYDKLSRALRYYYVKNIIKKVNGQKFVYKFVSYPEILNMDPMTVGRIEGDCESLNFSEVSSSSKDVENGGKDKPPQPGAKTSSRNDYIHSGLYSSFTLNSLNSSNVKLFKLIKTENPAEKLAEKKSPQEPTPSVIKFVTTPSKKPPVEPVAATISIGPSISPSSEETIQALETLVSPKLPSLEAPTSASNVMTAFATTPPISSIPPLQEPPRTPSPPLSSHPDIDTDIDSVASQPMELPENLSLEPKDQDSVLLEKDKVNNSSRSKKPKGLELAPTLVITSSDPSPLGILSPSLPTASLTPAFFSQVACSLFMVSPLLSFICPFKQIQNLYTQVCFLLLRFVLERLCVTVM
# In short: as §1
# ETV2 = biological target: T4, ETV2 (Homo sapiens, UniProt O00321 1-342); settings: protein: recombinant; tags: N-terminal GST; dsDNA, one strand shown
# T4 sequence: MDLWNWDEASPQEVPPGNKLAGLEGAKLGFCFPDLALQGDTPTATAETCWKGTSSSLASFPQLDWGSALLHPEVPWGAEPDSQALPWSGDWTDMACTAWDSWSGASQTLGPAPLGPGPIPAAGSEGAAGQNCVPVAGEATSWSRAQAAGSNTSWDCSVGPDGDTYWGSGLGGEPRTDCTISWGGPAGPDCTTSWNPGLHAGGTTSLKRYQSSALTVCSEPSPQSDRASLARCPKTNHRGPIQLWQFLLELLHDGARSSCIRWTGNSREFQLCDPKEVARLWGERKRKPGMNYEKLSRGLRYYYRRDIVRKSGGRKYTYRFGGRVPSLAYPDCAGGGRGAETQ
# In short: as §1
# ELF3 = biological target: T5, ELF3 (Homo sapiens, UniProt P78545 1-371); settings: protein: recombinant; tags: N-terminal GST; dsDNA, one strand shown
# T5 sequence: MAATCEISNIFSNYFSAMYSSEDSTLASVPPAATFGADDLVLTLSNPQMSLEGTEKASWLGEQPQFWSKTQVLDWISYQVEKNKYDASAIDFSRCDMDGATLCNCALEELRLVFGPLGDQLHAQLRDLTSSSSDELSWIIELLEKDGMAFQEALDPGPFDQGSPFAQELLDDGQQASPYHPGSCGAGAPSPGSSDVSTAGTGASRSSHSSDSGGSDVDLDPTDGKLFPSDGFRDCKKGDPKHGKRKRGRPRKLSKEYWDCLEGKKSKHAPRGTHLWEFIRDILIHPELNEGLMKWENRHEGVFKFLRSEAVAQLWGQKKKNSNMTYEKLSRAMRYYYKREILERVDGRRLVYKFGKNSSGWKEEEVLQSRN
# In short: as §1
# CRX = CRX (Homo sapiens, UniProt O43186 1-299); settings: protein: recombinant; tags: N-terminal GST; dsDNA, one strand shown
# In short: as §1
# ETV1 = ETV1 (Homo sapiens, UniProt P50549 1-477); settings: protein: recombinant; tags: N-terminal GST; dsDNA, one strand shown
# In short: as §1
# ERF = biological target: T6, ERF (Homo sapiens, UniProt P50548 1-548); settings: protein: recombinant; tags: N-terminal GST; dsDNA, one strand shown
# T6 sequence: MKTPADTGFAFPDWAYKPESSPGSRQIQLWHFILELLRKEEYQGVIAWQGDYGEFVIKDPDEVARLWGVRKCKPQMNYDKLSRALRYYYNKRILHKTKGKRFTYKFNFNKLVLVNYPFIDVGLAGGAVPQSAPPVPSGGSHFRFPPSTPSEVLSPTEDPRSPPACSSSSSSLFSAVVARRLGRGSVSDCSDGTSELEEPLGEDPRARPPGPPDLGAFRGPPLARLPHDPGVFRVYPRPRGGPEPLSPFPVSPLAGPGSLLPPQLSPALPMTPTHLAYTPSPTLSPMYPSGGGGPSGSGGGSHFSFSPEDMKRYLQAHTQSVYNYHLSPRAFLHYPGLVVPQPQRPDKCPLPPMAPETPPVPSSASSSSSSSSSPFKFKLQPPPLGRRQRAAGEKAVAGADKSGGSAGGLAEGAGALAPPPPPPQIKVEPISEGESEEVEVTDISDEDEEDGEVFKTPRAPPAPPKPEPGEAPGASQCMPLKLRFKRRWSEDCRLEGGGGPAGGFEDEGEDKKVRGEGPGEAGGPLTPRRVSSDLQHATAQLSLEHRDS
# In short: as §1
# ETV3L = biological target: T7, ETV3L (Homo sapiens, UniProt Q6ZN32 1-361); settings: protein: recombinant; tags: N-terminal GST; dsDNA, one strand shown
# T7 sequence: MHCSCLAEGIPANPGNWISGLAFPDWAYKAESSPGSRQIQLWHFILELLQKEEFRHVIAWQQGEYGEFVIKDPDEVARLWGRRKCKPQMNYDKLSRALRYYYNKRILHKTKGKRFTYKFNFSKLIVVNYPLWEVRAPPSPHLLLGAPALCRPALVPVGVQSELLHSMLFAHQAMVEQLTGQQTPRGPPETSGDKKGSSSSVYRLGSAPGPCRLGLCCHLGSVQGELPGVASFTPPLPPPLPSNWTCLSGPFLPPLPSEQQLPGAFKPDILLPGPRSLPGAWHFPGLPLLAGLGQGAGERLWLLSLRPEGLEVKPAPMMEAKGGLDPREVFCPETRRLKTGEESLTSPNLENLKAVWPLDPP
# In short: as §1
# ETS2 = biological target: T8, ETS2 (Homo sapiens, UniProt P15036 1-469); settings: protein: recombinant; tags: N-terminal GST; dsDNA, one strand shown
# T8 sequence: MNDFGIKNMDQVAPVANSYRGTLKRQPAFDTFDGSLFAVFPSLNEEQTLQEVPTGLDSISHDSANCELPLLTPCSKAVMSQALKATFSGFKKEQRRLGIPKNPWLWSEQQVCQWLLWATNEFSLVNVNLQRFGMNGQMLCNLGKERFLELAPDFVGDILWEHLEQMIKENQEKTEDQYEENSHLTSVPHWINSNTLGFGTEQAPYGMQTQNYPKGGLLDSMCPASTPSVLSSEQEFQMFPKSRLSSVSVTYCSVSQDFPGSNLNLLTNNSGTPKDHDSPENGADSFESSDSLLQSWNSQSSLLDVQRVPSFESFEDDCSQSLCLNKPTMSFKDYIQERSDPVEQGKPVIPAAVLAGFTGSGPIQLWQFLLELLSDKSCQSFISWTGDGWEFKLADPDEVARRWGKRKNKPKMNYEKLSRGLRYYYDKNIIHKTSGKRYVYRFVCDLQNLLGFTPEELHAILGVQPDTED
# In short: as §1
# SPDEF = biological target: T9, SPDEF (Homo sapiens, UniProt O95238 1-335); settings: protein: recombinant; tags: N-terminal GST; dsDNA, one strand shown
# T9 sequence: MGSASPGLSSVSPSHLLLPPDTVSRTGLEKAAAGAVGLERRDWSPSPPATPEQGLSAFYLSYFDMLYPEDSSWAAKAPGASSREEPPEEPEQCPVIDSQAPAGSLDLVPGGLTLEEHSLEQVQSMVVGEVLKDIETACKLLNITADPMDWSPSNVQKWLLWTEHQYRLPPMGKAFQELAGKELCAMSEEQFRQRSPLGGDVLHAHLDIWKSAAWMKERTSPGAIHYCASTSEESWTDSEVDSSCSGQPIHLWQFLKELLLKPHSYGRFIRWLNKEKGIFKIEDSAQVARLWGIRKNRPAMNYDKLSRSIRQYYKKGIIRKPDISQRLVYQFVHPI
# In short: as §1
# ETV7 = biological target: T10, ETV7 (Homo sapiens, UniProt Q9Y603 1-341); settings: protein: recombinant; tags: N-terminal GST; dsDNA, one strand shown
# T10 sequence: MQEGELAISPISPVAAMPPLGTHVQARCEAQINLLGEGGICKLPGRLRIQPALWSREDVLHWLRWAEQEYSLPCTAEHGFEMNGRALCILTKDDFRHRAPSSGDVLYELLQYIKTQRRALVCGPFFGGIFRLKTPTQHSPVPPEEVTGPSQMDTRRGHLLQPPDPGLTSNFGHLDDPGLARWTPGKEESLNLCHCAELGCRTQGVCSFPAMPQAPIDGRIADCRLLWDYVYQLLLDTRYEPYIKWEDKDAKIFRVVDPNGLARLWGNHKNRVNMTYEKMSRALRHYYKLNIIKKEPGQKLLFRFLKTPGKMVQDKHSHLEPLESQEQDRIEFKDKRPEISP
# In short: as §1
# ELF5 = biological target: T11, ELF5 (Homo sapiens, UniProt Q9UKW6-2 1-255); settings: protein: recombinant; tags: N-terminal GST; dsDNA, one strand shown
# T11 sequence: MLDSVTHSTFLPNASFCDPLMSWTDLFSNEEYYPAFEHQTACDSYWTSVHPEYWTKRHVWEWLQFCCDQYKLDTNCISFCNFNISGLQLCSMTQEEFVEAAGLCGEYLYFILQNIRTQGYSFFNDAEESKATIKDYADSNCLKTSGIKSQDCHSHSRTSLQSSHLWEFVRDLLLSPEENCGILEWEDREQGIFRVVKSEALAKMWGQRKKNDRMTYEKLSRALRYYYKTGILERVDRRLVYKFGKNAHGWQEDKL
# In short: as §1
# ETV3 = biological target: T12, ETV3 (Homo sapiens, UniProt P41162-2 1-143); settings: protein: recombinant; tags: N-terminal GST; dsDNA, one strand shown
# T12 sequence: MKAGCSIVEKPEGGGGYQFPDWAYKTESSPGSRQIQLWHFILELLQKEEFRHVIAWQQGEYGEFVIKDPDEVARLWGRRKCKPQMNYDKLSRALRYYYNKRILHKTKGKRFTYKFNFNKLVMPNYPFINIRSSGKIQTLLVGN
# In short: as §1
# ETV6 = ETV6 (Homo sapiens, UniProt P41212 1-452); settings: protein: recombinant; tags: N-terminal GST; dsDNA, one strand shown
# In short: as §1
# Sequence of ETV1 (P50549 whole entry): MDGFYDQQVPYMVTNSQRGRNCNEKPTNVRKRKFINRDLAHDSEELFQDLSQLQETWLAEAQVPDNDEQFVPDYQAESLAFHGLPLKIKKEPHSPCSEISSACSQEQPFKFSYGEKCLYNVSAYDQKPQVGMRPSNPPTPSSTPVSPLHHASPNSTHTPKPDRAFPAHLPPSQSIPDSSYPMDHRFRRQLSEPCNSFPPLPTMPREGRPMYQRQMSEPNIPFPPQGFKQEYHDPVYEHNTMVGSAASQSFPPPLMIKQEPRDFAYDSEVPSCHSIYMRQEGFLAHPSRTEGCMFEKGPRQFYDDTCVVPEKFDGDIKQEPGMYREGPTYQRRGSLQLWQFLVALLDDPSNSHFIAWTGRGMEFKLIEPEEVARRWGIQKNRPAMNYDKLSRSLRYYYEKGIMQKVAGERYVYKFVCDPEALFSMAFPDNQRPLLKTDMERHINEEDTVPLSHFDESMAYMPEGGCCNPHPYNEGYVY
# Sequence of ETV6 (P41212 whole entry): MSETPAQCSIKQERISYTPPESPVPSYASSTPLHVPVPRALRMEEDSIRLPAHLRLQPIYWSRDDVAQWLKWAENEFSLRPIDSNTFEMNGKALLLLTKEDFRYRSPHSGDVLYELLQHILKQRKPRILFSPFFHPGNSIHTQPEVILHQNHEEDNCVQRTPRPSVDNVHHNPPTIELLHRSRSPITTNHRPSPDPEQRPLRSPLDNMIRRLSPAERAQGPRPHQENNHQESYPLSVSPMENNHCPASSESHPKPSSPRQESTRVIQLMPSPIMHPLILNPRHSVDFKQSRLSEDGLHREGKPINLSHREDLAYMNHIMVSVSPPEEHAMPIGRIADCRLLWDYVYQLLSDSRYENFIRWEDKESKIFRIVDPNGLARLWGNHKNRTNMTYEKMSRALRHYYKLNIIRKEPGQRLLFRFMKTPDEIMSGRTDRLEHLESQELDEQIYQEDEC
# Sequence of HSF1 (Q00613 whole entry): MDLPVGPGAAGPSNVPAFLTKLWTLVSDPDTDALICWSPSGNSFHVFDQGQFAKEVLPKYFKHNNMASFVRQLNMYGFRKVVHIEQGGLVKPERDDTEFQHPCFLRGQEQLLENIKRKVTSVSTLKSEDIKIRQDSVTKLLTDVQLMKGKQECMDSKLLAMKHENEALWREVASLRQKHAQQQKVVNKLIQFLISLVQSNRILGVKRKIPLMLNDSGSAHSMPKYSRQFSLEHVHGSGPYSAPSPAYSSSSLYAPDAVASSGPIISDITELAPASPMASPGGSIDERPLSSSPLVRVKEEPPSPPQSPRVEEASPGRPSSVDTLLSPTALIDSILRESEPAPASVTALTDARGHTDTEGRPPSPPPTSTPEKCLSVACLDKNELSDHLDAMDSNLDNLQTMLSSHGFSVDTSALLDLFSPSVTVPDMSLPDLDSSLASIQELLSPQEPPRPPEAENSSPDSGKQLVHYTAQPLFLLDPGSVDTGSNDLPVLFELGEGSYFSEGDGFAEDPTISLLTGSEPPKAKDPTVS
# Sequence of ELF4 (Q99607 whole entry): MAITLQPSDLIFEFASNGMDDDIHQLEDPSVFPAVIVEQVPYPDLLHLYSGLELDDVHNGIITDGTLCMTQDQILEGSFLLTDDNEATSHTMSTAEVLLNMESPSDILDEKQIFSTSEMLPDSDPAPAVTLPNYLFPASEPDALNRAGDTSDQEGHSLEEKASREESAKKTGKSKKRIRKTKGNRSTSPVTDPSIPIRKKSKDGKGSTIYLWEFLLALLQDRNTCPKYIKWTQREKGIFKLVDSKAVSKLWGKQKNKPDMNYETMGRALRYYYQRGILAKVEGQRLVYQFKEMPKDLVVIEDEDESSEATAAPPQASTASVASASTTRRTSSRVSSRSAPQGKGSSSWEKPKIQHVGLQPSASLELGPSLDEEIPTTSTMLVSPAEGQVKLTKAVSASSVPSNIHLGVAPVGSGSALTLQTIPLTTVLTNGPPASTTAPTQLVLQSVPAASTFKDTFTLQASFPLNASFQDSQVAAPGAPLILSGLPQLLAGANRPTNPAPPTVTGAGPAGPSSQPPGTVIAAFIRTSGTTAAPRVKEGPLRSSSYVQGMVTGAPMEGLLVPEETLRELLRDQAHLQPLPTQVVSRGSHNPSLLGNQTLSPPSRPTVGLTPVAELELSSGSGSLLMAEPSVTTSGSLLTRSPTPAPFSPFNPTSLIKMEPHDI
# Sequence of CRX (O43186 whole entry): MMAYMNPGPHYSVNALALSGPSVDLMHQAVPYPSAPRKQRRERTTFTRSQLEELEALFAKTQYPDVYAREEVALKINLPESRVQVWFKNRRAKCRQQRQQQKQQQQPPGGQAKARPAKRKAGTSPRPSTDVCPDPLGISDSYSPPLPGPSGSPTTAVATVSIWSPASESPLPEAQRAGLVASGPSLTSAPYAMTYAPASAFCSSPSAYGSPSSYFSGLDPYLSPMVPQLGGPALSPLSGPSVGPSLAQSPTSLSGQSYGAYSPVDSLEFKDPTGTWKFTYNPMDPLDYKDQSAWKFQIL
# Sequence of ETV5 (P41161 whole entry): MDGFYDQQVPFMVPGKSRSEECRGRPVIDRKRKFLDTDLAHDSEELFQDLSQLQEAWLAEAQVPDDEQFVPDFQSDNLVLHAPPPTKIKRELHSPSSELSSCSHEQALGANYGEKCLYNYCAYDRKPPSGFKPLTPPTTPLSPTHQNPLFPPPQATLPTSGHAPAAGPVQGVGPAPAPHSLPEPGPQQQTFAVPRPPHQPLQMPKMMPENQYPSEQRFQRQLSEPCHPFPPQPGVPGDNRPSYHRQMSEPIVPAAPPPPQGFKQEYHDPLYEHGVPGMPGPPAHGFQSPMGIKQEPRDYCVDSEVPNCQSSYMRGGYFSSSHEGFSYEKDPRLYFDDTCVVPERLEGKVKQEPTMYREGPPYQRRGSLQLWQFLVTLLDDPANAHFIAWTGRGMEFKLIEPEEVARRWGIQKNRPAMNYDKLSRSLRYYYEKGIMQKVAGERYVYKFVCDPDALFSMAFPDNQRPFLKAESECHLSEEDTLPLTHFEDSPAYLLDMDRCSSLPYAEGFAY
sequence,measurement,setting,value
AGGTCT,binding signal,FEV,"1.11 fold enrichment (6-mer frequency, TF over GST control)"
same,binding signal,ETV5,"1.2 fold enrichment (6-mer frequency, TF over GST control)"
same,binding signal,HSF1,"1.09 fold enrichment (6-mer frequency, TF over GST control)"
same,binding signal,SPIC,"1.13 fold enrichment (6-mer frequency, TF over GST control)"
same,binding signal,ELF4,"1.2 fold enrichment (6-mer frequency, TF over GST control)"
same,binding signal,ELK4,"1.23 fold enrichment (6-mer frequency, TF over GST control)"
same,binding signal,ETV2,"1.23 fold enrichment (6-mer frequency, TF over GST control)"
same,binding signal,ELF3,"1.08 fold enrichment (6-mer frequency, TF over GST control)"
same,binding signal,CRX,"1.21 fold enrichment (6-mer frequency, TF over GST control)"
same,binding signal,ETV1,"1.16 fold enrichment (6-mer frequency, TF over GST control)"
same,binding signal,ERF,"1.26 fold enrichment (6-mer frequency, TF over GST control)"
same,binding signal,ETV3L,"1.14 fold enrichment (6-mer frequency, TF over GST control)"
same,binding signal,ETS2,"1.2 fold enrichment (6-mer frequency, TF over GST control)"
same,binding signal,SPDEF,"1.1 fold enrichment (6-mer frequency, TF over GST control)"
same,binding signal,ETV7,"1.2 fold enrichment (6-mer frequency, TF over GST control)"
same,binding signal,ELF5,"1.16 fold enrichment (6-mer frequency, TF over GST control)"
same,binding signal,ETV3,"1.11 fold enrichment (6-mer frequency, TF over GST control)"
same,binding signal,ETV6,"1.07 fold enrichment (6-mer frequency, TF over GST control)"

# Reference: paper PMC7862700, “An all-to-all approach to the identification of sequence-specific readers for epigenetic DNA modifications on cytosine”
